This is an account of results in PubChem BioAssay AID1259400 (National Center for Advancing Translational Sciences (NCATS), 2018).

The campaign covered roughly 350,000 compounds. About 2,100 (0.6%) were called active. Inconclusive results (about 1%) are left out.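 How the source made its calls: active means activity change of -60% or lower, but not beyond a set lower limit; inconclusive means change between -60% and -40%, or beyond the set limit; inactive means change above -40%.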 Many of the other results were omitted from the sample, so actives are more common in it than they were.
On the % scale 0 is the no-effect control and ±100 the full control effect.

Chain of Relaxin receptor 1 (Homo sapiens) (Q9HBX9 whole entry, looked up): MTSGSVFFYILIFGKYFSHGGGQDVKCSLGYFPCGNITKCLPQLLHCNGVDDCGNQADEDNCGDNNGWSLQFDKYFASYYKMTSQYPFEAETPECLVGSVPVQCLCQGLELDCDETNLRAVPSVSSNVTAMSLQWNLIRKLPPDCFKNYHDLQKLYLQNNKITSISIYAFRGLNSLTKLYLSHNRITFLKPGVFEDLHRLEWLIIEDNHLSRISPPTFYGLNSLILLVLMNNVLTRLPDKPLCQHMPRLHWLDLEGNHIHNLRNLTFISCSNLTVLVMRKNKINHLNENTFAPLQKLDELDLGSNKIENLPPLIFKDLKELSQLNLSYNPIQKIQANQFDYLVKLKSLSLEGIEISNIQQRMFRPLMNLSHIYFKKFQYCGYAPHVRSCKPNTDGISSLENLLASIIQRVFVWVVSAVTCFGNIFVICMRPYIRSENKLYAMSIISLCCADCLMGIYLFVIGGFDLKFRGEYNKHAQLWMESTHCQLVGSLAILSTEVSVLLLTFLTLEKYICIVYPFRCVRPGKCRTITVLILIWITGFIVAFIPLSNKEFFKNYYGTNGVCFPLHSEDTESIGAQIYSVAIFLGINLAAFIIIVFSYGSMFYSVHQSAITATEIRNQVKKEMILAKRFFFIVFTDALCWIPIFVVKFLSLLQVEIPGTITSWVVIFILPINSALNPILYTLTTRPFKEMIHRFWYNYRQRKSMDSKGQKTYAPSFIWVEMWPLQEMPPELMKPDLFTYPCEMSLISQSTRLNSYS

The test addresses Relaxin receptor 1 (Homo sapiens) (UniProt Q9HBX9). Briefly: qHTS Assay for Antagonists of the Relaxin Receptor RXFP1. Conditions: HEK293-RXFP1, relaxin-stimulated cAMP HTRF, 30 min; at 57.5 µM; hits give low values. The source says: The relaxin hormone is involved in the variety of biological functions in normal tissues and diseases. The role of relaxin is well-established in female reproduction and parturition, mammary gland and endometrial development, maintenance of myometrial quiescence during pregnancy. Relaxin signaling through its G protein-coupled receptor (GPCR) RXFP1 results in ECM remodeling through regulation of collagen deposition, cell invasiveness, proliferation and overall tissue homeostasis. […] Recombinant human relaxin (rhRlx) is currently being tested in clinical trials as a protective agent in congestive heart failure, in treating severe preeclampsia, and as an anti-fibrotic agent in various organs. […] Upon relaxin binding RXFP1 activation leads to the activation of adenylate cyclase (AC) via G?s. cAMP will activate PKA, which phosphorylates many signaling proteins. Thus, detection of cAMP increase is an easy and reliable indication of relaxin receptor activation. To screen for antagonists of the relaxin receptor, a HEK293T cell line stably transfected with RXFP1 was used. RXFP1 activation by relaxin in presence of various concentrations of tested compounds was assayed by changes in cAMP levels as detected with a time-resolved fluorescence energy transfer (TR-FRET) cAMP detection kit.
For the primary screening, we used HTRF(R) (Homogenous Time-Resolved Fluorescence) cAMP HiRange assay (Cisbio Bioassays, 62AM6PEJ). Presence of cAMP in the cell lysate disrupts binding between the Cryptate-labeled anti-cAMP and d2-labeled cAMP pair, leading to a decrease in TR-FRET signal. The libraries were screened at two doses (57microM and 11microM), followed by a confirmation of the hits at 7-point serial dilution in the range of final concentrations [57microM - 78nM]. Data were normalized to the controls for basal activity (buffer only) and 100% activity (5 nM porcine relaxin). The EC50 values were determined from concentration-response data modeled with the standard Hill equation. NCGC Assay Protocol Summary: HiHEK (Hawaiian HEK293 LGR7 stably transfected with human RXFP1) were grown in the following media: DMEM+10%FBS+Pen/Strep + Geneticin (1mg/ml). For the assay, the cells were seeded in DMEM+Pen/Strep (with no serum & selective antibiotics) at 2,100 cells/ 3microl/well with MultiDrop Combi dispenser (Thermo Scientific, Logan, UT) onto white tissue culture treated solid bottom1536-well plates (Greiner #789173-F) and allowed to attach/recover overnight at 37 degrees C, 5% CO2. Next, 23nl/well of compound solutions in DMSO were transferred into wells with a pintool (Kalypsis, San Diego, CA). […] EC80 (relaxin at 50pM final concentration) was dispensed to the rest of the plate except columns 1&2 which were used as a negative control (EC0, buffer only), 1microl/well also. The cells were stimulated by relaxin in the presence of compounds for 30 minutes at 37 degrees C, 5% CO2. The detection reagents were prepared individually by dilution in Lysis buffer (supplied with the assay kit) just prior to dispensing. 1microl/well of cAMP-d2 and 1microl/well anti-cAMP-Eu3+-Cryptate antibodies were added simultaneously with BioRAPTR FRDtrade mark Workstation (Beckman Coulter). The plates were incubated at ambient temperature for 30 minutes and, then, FRET signal was read on Envision plate reader (PerkinElmer, Waltham, MA), at wavelengths 340nm (excitation), 615nm & 665nm (emission of donor and acceptor channels respectively).
Take `CCOCC(=O)NCc1ccc2c(c1)cc(C)n2C`: the activity change, negative = inhibition is -74.1% (active).
For `CCCSc1ncc(Cl)c(C(=O)Nc2c(C(=O)Nc3ccccc3)oc3ccccc23)n1` the value was 4.58% (inactive); for `COC(=O)c1ccc(NCc2cc(O)ccc2O)cc1`, -28.1% (inactive); for `COc1cccc2sc(N(CCCN(C)C)C(=O)C(c3ccccc3)c3ccccc3)nc12`, -77.3% (active).
The result for `Cc1ccc(Cn2c(=O)n(Cc3nc(-c4ccccc4)no3)c(=O)c3cc4c(cc32)OCO4)cc1` reads 15.5% (inactive); that for `Cc1cccc(N2CCN(c3c(CN4CCCC4)c(=O)oc4ccccc34)CC2)c1C`, -2.93% (inactive).
The result for `CCC(=O)N1CCc2cc(Br)cc(S(=O)(=O)CCC(=O)NCCc3ccc(OC)c(OC)c3)c21` reads -17.8% (inactive); that for `COc1ccc(CCNC(=O)c2c3c(nc4ccccc24)C(=O)N(C2CCCCC2)C3)cc1OC`, -34% (inactive).
As for `Cc1cc(C)cc(NC(=O)CSc2nc3nccnc3c(=O)n2CCc2c[nH]c3ccccc23)c1`, the activity change, negative = inhibition is 4.86% (inactive).
The result for `CC(NCc1ccccc1OC1CCCC1)c1ccccc1` (centres undefined) reads -60.9% (active); that for `COc1ccc(NC(=O)CSc2nccn2C2CCCC2)cc1OC`, 6.9% (inactive).
The result for `CCOc1ccccc1NC(=O)c1ccc2c(c1)CCN2S(=O)(=O)c1ccc(C)cc1` reads 1.03% (inactive); that for `CN(C)C(=O)COC(=O)c1cccc(S(=O)(=O)N2CC3(C)CC2CC(C)(C)C3)c1` (centres undefined), 8.67% (inactive); that for `O=C(CCC(=O)N1CC2CCCN2c2ccccc21)NCc1ccccc1Cl` (centres undefined), -15% (inactive).
For `CCOC(=O)c1c(C)oc2nc(C)nc(N3CCN(c4ccc(OC)cc4)CC3)c12` the value was -3.52% (inactive).
With `CCC(Sc1nc2n[nH]c(C)c2c(=N)n1-c1ccccc1Cl)C(=O)N(CC)CC` (centres undefined), the activity change, negative = inhibition was -33.6% (inactive).
For the compound `COc1cc(OC)c(OC)cc1/C=C/c1nc2ccccc2c(=O)n1-c1ccc(Br)c(C)c1`, the activity change, negative = inhibition is -16.8% (inactive).
The result for `O=C(COC(=O)c1ccc(Oc2ccccc2)cc1)Nc1nnc(-c2ccccc2)o1` reads -76.2% (active).
For the compound `COc1ccc(OC)c(C(=O)NC2CCCc3c2cnn3-c2cc(C)cc(C)c2)c1` (centres undefined), the activity change, negative = inhibition is 2.28% (inactive).
The result for `CSc1ccccc1-c1nnc(NC(=O)c2ccc3c(c2)OCCO3)o1` reads 23.7% (inactive); that for `CCOC(=O)c1c(C)[nH]c(=S)c(C#N)c1-c1ccccc1`, -118% (active); that for `Cc1cc(-c2ccccc2)n2nc(-c3ccccc3)cc2n1`, -15.7% (inactive).
For `C[C@@H]1CCC[C@H](C)N1CCCC(O)(c1ccccc1)c1ccccn1` (some centres undefined) the value was 5.21% (inactive); for `CCOC(=O)c1c(NC(=O)CSc2nnc(Cc3csc(N)n3)n2C)sc(C)c1C`, -1.84% (inactive).
As to `O=C(NCc1cccnc1)c1cn(-c2ccccc2)nc1-c1cccs1`, the activity change, negative = inhibition was -17.9% (inactive).
For `Cc1cccc(Cn2c(SCc3ccc(C(=O)N4CCC(C)CC4)cc3)nc3ccncc32)c1` the value was -27.4% (inactive); for `COc1ccccc1C(=O)Nc1c(C(=O)N(C)Cc2ccccc2)sc2nc(C)c(Cl)c(C)c12`, -8.81% (inactive); for `CC(=N\NC(=O)c1cc(Br)ccc1O)/C(=N/O)C(=O)Nc1ccccc1`, -80.9% (active).
The result for `Cc1cc(NC(=O)CSc2nnc(-c3ccc(Cl)s3)o2)no1` reads -21% (inactive); that for `CCOc1ccccc1C(=O)Nc1ccc(S(=O)(=O)N2CCCCC2c2cccnc2)cc1` (centres undefined), -12.4% (inactive); that for `C=CS(=O)c1sc(Cl)c(N2CCOCC2)c1[N+](=O)[O-]` (centres undefined), -60.3% (active).
For `Cc1cc2c(cc3c(SCc4cccc(Cl)c4)nnc(C)n32)o1` the value was -4.3% (inactive).
Take `CCc1nc2ccc(C(=O)N3CCN(c4cc(Cl)ccc4C)CC3)cc2nc1CC`: the activity change, negative = inhibition was -64.4% (active).
The result for `COc1ccc(OC)c(CNC(=O)CN2C(=O)CCn3nc(-c4cn(C)c5ccccc45)cc32)c1` reads -2.73% (inactive); that for `COC(=O)c1ccccc1NC(=O)C(Cc1ccccc1)N1Cc2ccccc2C1=O` (centres undefined), -13.9% (inactive).
For `O=c1cnnc(Nc2ccccc2F)[nH]1` the value was -93.6% (active).
`CC1CCN(S(=O)(=O)c2ccc3c(ccn3CCC(=O)NCc3ccc(N(C)C)cc3)c2)CC1`: the activity change, negative = inhibition is -7.88% (inactive).
As for `C=C(C)COc1ccc(-c2nc(N)ncc2-c2ccccc2OC)c(O)c1`, the activity change, negative = inhibition is -62% (active).
The result for `O=C(CN1C(=O)S/C(=C\c2ccccc2F)C1=O)NCCCn1ccnc1` reads 4.7% (inactive); that for `COCCn1c(=S)[nH]c2cc(C(=O)NCCc3ccc(OC)c(OC)c3)ccc2c1=O`, 2.84% (inactive); that for `O=C(CCN1CCN(C/C=C/c2ccccc2)CC1)Nc1ccccc1Cl`, 3.3% (inactive).
`COc1ccc(CCNC(=O)c2cn(C)c3ccc(S(=O)(=O)N(C)C4CCCCC4)cc3c2=O)cc1OC`: the activity change, negative = inhibition was -10.4% (inactive).
The result for `Cc1cccc(C)c1NC(=O)c1ccc(N)cc1` reads 14.2% (inactive); that for `CCN1CCN(C(=O)N[C@@H](C(=O)N[C@@H]2C(=O)N3[C@@H]2SC(C)(C)[C@H]3C(=O)O)c2ccccc2)C(=O)C1=O`, -3.73% (inactive).
